PubChem BioAssay AID602240 (Southern Research Specialized Biocontainment Screening …, 2012)
The source made the active and inactive calls. No rule for the calls is given here.

experiment: viability loss in Vero 76 cells – cell-based, set 2, cytotoxicity control, dose response (AID 602240); conditions: Vero 76 cells viability, cytotoxicity counter-screen for VEEV; series mostly up to 50 µM

SMILES	outcome
Clc1ccc2nnnc(-c3ccccc3)c2c1	inactive
O=C(Oc1ccc2ccccc2c1Br)N1CCCCCC1	inactive
O=c1nc(Nc2ccc(OCc3ccccc3)cc2)sc2ncccc12	inactive
CCN1CCN(Cc2nc3ccc([N+](=O)[O-])cc3c(=O)n2-c2ccccc2F)CC1	inactive
O=c1c2cc([N+](=O)[O-])ccc2nc(CN2CCN(c3ccccc3)CC2)n1-c1ccccc1F	inactive
